# Assay results as given in PubChem BioAssay.
# Values joined by “and” are separate entries in the source; they are usually repeats but may differ in a detail not shown here. Identical values can stand only once. Inconclusive results are not listed. Active and inactive are the calls of the source.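 How the source made its calls, unless noted: active means GFP response above 150% of the DMSO control; inconclusive means fewer than 70 events counted in any yeast strain; inactive means the rest.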
# How the values were obtained:
# [1] = yeast TOR pathway RPL19A-GFP modulators, primary screen, cell-based, S. cerevisiae, multiplex flow cytometry (AID 1862; in the data active means percent of DMSO control GFP below about 86%;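 further: lower values mimic rapamycin by blocking the RPL19A rise seen in DMSO cells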); conditions: S. cerevisiae RPL19A-GFP strain, flow cytometry fluorescence, 3 h; at 10 µM; stronger effect = lower value
# [2] = modulators of MEP2-GFP levels in yeast, primary screen, S. cerevisiae, multiplex flow cytometry (AID 1867;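 active means GFP response, as percent of the DMSO control, above the screen-wide mean plus 3 SD, about 139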;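 further: median GFP channel fluorescence of barcode-gated MEP2-GFP cells measured by flow cytometry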); conditions: S. cerevisiae MEP2-GFP strain, 3 h, at 10 µM, stronger effect = higher value, 100% means same as DMSO wells
# [3] = modulators of CIT2-GFP expression in yeast, primary screen, S. cerevisiae, GFP fusion, multiplex flow cytometry (AID 1870;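 active means percent response above a set limit, the screen-wide mean plus 3 SD, cut at about 130% in these data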;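 further: barcoded CIT2-GFP strain pooled with four other GFP strains with rapamycin as positive control; median GFP fluorescence per well over plate mean of DMSO wells so 100% = DMSO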); conditions: 3 h, at 10 µM, stronger effect = higher value
# [4] = modulators of LAP4-GFP expression in yeast, primary screen, S. cerevisiae, multiplex flow cytometry (AID 1873;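 active means GFP signal, as percent of the solvent control, above the screen mean plus 3 SD, about 149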); conditions: 3 h, at 10 µM, stronger effect = higher value
# [5] = modulators of AGP1-GFP expression in yeast TOR pathway, primary screen, cell-based, multiplex flow cytometry, S. cerevisiae (AID 1887;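 active means GFP signal above the screen-wide mean plus 3 SD, that is over about 124.5% of the solvent control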;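 further: AGP1-GFP fusion strain of S. cerevisiae within a five-strain barcoded multiplex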); conditions: 3 h, at 10 µM, stronger effect = higher value
# [6] = RPL19A-GFP modulators, yeast TOR pathway, confirmation, cell-based, S. cerevisiae, flow cytometry, cherry picks, mother/daughter gates (AID 2270;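 active means GFP response below 50% of the DMSO control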); conditions: S. cerevisiae RPL19A-GFP strain, 3 h, at 10 µM, stronger effect = lower value, 100 = same GFP as DMSO wells
# [7] = LAP4-GFP expression modulators in yeast, confirmation, cell-based, cherry picks, flow cytometry, mother/daughter gates (AID 2271);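 further: ratio of sample to DMSO plate mean so 100% equals DMSO level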; conditions: S. cerevisiae LAP4-GFP strain, 3 h, at 10 µM, stronger effect = higher value, 100 means same as DMSO control
# [8] = modulators of MEP2-GFP levels in yeast, confirmation, S. cerevisiae, flow cytometry GFP, cherry picks (AID 2272;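 active means GFP response above 150% of the DMSO control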;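 further: ratio of well signal to plate DMSO mean so 100% equals DMSO level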); conditions: S. cerevisiae MEP2-GFP strain, 3 h, at 10 µM, stronger effect = higher value
# [9] = modulators of CIT2-GFP expression in yeast, confirmation, S. cerevisiae, GFP fusion, cherry picks, mother/daughter gates (AID 2274;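 active means GFP response above 150% of the DMSO level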); conditions: S. cerevisiae CIT2-GFP strain, flow cytometry, 3 h, at 10 µM, stronger effect = higher value
# [10] = inhibitors of CD8+ T cell-vesicle binding, pilot screen, LFA-1/ICAM-1 modulator project, MLPCN validation set, flow cytometry (AID 2523;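 active means response below a set limit, under 55% cells CD8-positive and vesicle-bound, and CD8 cells' 90th-percentile brightness under 279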;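 on vesicle binding response: mean PE anti-B7-1 fluorescence of CD8+ cells relative to row control; 100% = QL9-loaded vesicles with DMSO vehicle in the same plate row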); conditions: 2C mouse CD8+ T cells, at 7 µM, stronger effect = lower value; double positive events: measured here: CD8+/vesicle+ event percentage
# [11] = biological target: Integrin beta-1 (Homo sapiens) + Integrin alpha-4 (Homo sapiens) (UniProt P13612+P05556); assay: inhibition of HUTS-21 binding to VLA-4, pilot screen, VLA-4 allosteric modulator project, U937 cells, HUTS-21 mAb, flow cytometry, validation set (AID 2674;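 active means inhibition above 50%, about 3 SD of the validation set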;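 further: antibody binding induced by the VLA-4 ligand LDV present at three times its Kd; 0% = LDV ligand with antibody and no compound and 100% = antibody without LDV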); conditions: HUTS-21 LIBS mAb binding, at 6.7 µM, stronger effect = higher value, binding induced by LDV ligand
# [12] = superoxide lowering in aged yeast cells, pilot screen, validation compound set (AID 2706;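 active means superoxide response below 65% of plate, a cut near 3 SD across the whole screen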;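 further: yeast exposed to compound for one week at 30 degrees C before staining; 100% = mean of all compound wells on the same plate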); conditions: S. cerevisiae aging, superoxide DHE fluorescence; at 10 µM; stronger effect = lower value
# [13] = biological target: Beta-adrenergic receptor kinase 1 (Homo sapiens) (UniProt P25098); assay: GRK2 binders displacing RNA aptamer, biochemical, validation, human GRK2, bead flow cytometry (AID 488806;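 active means aptamer binding inhibition above 30%, about 3 SD of noise from non-fluorescent compounds; inactive means inhibition at or below 30%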); conditions: bead-bound GRK2, FAM-aptamer displacement, at 10 µM, stronger effect = higher value
# [14] = biological target: AP-2 complex subunit beta (Homo sapiens) (UniProt P63010); assay: inhibitors of arrestin peptide binding to AP2, pilot screen, biochemical, validation set, GST-AP2 beads, flow cytometry (AID 504541;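 active means inhibition above 54%, about 3 SD of non-fluorescent compounds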;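 further: AP2 carries R879A mutation and is captured from E. coli lysate; bead-bound FITC arrestin peptide fluorescence measuring arrestin peptide binding to AP2; 0% = DMSO wells and 100% = excess unlabeled arrestin peptide control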); conditions: FITC arrestin peptide, at 10 µM, stronger effect = higher value, AP2 beta2 appendage fragment, R879A mutant
# [15] = yeast V-ATPase proton transport modulators, S. cerevisiae, pHLuorin, HTS validation (AID 504600; in the data active means response above about 15%;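 further: plate controls were DMSO for no effect and reference compound for full effect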); conditions: S. cerevisiae pHLuorin cytosolic pH, at 10 µM, stronger effect = higher value
# [16] = system: anti-desmoglein-3 scFv antibody binding to human DSG3; assay: inhibitors of anti-DSG3 scFv binding to DSG3, pilot screen, biochemical, validation compound set, bead-based, flow cytometry (AID 588368;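 active means binding below the plate cutoff, the plate median minus 3 SD, with a reading above zero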;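 further: signal is the median channel fluorescence of bead-bound GFP antibody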); conditions: Protein G beads, DSG3-Fc, scFv-GFP binding, at 10 µM, stronger effect = lower value
# [17] = inhibitors of fungal efflux pumps CDR1, CDR2, MDR1, pilot screen, validation compound set, multiplex, phenotypic (AID 588506;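 active means efflux inhibition above 0.42, the validation set average plus 4 SD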;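 further: Nile Red retained in cells so higher fluorescence means more efflux inhibition; 0 = negative control wells and 1 = enniatin B 25 µM full block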); conditions: S. cerevisiae pump-expressing triplex, Nile Red efflux flow cytometry; at 10 µM; stronger effect = higher value; the pumps come from Candida albicans
# [18] = biological target: ATP-binding cassette sub-family B member 6 (Homo sapiens) (UniProt Q9NP58); assay: ABCB6 transporter inhibitors, pilot screen, K562-ABCB6 cells, flow cytometry, validation set (AID 588550;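 active means inhibition above the screen-wide mean plus 3 SD, about 51%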;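 further: 0% = DMSO wells and 100% = benzethonium chloride 70 µM positive control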); conditions: K562-ABCB6 porphyrin accumulation, 1 h, at 10 µM, stronger effect = higher value
# [19] = promoters of myeloid differentiation in arrested cells, primary screen, cell-based, GFP/MAC1 double positive, flow cytometry, validation set (AID 588685;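 active means differentiation response of at least 50%, scaled between solvent and reference control, from cells with both markers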;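 further: compound exposure lasts four days before antibody staining and flow analysis; 0% = DMSO wells and 100% = 5 µM fulvestrant positive control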); conditions: ER-HoxA9 marrow cells, stronger effect = higher value, normalized: vehicle 0, fulvestrant 100
# [20] = biological target: Beta-2 adrenergic receptor (Homo sapiens) (UniProt P07550); assay: beta2AR agonists driving receptor internalization, pilot screen, cell-based, FAP fluorogen, flow cytometry, validation set (AID 504459;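 active means percent response above 42, roughly 3 SD of non-fluorescent test compounds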;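 further: agonist-driven loss of surface beta2AR via internalization measured by FAP dye flow cytometry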); conditions: Am2.2-beta2AR cells, FAP surface receptor flow cytometry; at 10 µM; stronger effect = higher value
# [21] = measured here: daughter cell gate
# [22] = measured here: mother cell gate
# [23] = measured here: daughter cell gate response
# [24] = measured here: mother cell gate response
# Beta-adrenergic receptor kinase 1 (Homo sapiens), sequence (P25098 whole entry, looked up): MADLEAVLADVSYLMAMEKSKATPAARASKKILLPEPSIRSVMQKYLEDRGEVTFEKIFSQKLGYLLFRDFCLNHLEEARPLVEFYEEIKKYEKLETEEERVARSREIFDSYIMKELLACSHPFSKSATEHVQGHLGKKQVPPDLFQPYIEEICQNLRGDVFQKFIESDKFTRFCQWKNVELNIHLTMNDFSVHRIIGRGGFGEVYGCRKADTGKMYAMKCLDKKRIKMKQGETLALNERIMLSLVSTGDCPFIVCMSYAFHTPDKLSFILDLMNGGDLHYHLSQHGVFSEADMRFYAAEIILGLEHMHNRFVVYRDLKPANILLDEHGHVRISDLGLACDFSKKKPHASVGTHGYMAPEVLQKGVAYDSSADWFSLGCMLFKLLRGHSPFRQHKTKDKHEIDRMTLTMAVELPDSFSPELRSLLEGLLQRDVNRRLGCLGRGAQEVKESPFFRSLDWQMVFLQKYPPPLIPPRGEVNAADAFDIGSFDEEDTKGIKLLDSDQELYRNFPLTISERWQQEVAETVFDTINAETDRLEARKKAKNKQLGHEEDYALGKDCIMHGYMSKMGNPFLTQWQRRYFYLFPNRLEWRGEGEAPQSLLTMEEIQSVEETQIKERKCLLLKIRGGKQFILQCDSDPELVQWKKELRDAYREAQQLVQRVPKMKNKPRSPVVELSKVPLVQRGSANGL
# Integrin beta-1 (Homo sapiens) + Integrin alpha-4 (Homo sapiens), sequence (P05556 whole entry, looked up): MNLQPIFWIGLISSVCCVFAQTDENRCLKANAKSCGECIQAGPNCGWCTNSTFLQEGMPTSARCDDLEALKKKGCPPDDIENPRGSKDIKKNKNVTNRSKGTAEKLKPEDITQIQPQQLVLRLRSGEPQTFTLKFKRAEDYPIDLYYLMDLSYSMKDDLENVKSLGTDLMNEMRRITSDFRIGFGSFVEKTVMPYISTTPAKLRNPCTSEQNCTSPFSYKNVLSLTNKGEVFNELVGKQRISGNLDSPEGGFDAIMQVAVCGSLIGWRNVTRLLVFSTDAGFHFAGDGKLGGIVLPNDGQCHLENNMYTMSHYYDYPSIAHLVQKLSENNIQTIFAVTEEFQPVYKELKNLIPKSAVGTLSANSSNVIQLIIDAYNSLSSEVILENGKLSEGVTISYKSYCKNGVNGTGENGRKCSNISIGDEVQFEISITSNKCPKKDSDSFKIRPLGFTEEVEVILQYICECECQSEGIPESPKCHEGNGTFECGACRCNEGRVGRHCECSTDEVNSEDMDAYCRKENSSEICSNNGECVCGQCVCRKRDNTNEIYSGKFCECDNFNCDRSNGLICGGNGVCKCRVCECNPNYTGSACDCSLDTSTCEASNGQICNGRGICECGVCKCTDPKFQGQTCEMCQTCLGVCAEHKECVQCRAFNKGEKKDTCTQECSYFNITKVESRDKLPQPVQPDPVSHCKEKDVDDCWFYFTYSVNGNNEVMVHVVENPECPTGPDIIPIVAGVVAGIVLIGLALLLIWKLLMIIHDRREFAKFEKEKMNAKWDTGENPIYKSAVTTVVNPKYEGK
# Integrin beta-1 (Homo sapiens) + Integrin alpha-4 (Homo sapiens), sequence (P13612 whole entry, looked up): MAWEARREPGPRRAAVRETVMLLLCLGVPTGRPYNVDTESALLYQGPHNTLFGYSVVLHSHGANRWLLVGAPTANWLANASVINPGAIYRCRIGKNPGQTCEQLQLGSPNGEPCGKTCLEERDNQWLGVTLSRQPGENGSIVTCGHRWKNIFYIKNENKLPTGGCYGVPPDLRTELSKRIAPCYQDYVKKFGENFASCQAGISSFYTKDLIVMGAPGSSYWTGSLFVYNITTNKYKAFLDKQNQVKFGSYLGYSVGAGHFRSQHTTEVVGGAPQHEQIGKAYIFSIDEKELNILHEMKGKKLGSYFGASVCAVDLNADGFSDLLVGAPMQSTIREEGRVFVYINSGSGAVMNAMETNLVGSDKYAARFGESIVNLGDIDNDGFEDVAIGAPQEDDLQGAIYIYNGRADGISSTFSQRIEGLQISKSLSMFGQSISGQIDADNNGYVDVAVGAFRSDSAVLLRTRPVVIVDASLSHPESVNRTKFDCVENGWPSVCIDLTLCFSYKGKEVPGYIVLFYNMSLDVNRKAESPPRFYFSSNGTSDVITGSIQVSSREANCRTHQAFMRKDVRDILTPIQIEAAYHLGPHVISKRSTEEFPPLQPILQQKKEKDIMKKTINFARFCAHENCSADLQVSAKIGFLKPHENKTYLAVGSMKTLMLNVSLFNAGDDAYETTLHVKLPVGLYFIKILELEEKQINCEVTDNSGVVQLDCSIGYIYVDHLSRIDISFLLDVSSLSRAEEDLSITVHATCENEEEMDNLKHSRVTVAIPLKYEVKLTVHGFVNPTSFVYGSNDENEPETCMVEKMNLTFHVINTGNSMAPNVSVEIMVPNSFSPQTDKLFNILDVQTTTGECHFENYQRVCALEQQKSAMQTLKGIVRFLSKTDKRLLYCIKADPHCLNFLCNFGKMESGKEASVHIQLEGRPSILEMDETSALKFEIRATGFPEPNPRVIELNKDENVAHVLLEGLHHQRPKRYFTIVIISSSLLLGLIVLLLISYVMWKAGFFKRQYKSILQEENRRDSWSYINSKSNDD
# ATP-binding cassette sub-family B member 6 (Homo sapiens), sequence (Q9NP58 whole entry, looked up): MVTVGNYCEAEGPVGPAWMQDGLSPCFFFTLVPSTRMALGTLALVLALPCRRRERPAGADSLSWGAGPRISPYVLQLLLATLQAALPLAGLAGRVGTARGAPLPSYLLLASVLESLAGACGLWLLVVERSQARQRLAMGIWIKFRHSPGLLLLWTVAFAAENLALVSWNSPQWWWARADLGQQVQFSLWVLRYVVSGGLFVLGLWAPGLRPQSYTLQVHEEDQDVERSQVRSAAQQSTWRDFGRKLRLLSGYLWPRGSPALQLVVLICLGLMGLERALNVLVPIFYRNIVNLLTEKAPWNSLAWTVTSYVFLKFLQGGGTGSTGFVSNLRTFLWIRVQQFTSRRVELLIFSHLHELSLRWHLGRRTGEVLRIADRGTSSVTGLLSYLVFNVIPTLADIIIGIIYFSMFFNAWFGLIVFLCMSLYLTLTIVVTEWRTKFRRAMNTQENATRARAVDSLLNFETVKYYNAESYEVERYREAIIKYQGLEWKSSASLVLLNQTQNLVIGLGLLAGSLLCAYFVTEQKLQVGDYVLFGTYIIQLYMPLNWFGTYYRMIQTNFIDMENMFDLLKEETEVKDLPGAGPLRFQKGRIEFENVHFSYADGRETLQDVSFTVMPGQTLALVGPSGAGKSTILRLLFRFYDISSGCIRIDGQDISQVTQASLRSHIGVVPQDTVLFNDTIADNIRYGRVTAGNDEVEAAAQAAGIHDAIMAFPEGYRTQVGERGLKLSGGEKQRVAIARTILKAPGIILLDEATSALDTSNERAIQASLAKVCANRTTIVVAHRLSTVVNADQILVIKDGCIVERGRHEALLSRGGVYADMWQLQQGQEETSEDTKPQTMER
# AP-2 complex subunit beta (Homo sapiens), sequence (P63010 whole entry, looked up, the tested form may be a part, one chain of several): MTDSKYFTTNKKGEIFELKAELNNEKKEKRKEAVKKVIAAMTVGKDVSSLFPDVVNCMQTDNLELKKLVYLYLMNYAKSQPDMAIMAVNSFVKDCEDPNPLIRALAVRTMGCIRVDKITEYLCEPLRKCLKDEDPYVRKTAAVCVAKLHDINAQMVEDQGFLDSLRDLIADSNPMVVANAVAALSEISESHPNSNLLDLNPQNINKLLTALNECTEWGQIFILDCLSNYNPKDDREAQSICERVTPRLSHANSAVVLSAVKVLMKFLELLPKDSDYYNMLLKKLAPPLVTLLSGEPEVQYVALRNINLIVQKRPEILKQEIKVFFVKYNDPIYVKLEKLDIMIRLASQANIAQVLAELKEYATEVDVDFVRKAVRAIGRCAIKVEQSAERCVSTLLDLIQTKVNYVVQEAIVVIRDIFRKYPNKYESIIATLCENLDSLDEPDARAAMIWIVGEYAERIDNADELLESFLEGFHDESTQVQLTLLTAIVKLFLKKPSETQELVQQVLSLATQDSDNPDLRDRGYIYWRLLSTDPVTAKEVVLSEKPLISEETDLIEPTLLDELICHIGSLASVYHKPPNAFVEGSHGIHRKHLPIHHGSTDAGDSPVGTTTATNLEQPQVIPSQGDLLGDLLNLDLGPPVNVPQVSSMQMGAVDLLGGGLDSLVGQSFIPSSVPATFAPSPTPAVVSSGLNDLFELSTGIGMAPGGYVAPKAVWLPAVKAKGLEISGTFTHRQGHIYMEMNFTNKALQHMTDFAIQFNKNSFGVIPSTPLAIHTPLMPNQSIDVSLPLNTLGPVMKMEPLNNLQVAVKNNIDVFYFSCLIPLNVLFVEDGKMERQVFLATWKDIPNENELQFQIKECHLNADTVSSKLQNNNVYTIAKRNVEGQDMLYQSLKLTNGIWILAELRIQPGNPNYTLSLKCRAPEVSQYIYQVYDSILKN
# Beta-2 adrenergic receptor (Homo sapiens), sequence (P07550 whole entry, looked up): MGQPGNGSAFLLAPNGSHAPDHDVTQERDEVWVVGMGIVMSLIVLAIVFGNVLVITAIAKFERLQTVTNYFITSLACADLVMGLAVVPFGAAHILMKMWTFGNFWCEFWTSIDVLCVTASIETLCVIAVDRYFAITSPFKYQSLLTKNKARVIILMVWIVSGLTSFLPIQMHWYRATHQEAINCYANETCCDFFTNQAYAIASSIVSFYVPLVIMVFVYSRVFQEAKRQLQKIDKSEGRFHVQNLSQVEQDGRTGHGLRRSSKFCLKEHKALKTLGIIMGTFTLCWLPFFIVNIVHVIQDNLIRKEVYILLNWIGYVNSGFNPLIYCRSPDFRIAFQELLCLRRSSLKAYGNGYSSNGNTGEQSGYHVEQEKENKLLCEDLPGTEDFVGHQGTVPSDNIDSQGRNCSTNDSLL
smiles,measurement,setting,value
Cc1ccc2[nH]c3c(c2c1)CCNC3=O,percent of DMSO control GFP,[1],99.1% (inactive)
same,GFP response vs DMSO,[2],95.9% (inactive)
same,percent response of DMSO control,[3],104% (inactive)
same,GFP response vs DMSO,[4],91.3% (inactive)
same,"GFP response, % of DMSO",[5],98.7% (inactive)
same,GFP response vs DMSO,[6],101% (inactive)
same,GFP response vs DMSO,[6]; [21],100%
same,GFP response vs DMSO,[6]; [22],103%
same,GFP response relative to DMSO,[7],91.4% (inactive)
same,GFP response relative to DMSO,[7]; [23],92.5%
same,GFP response relative to DMSO,[7]; [24],94.2%
same,GFP response vs DMSO,[8],100% (inactive)
same,"GFP response, % of DMSO",[9],111% (inactive)
same,"GFP response, % of DMSO",[9]; [21],106%
same,"GFP response, % of DMSO",[9]; [22],114%
same,double positive events,[10],57.6%
same,vesicle binding response,[10],187% (inactive)
same,inhibition,[11],7.22% (inactive)
same,superoxide response (% of plate),[12],95% (inactive)
same,aptamer binding inhibition,[13],-2% (inactive)
same,inhibition,[14],-5.6% (inactive)
same,response,[15],-10.4% (inactive)
same,binding (% of control),[16],100% (inactive)
same,efflux inhibition (fraction of control),[17],-0.2 (inactive)
same,inhibition,[18],7% (inactive)
same,differentiation response,[19],-6.66% (inactive)
C[C@]12C[C@H](O)[C@H]3[C@@H](CCC4=CC(=O)CC[C@@]43C)[C@@H]1CC[C@@H]2C(=O)CO,percent of DMSO control GFP,[1],96.3% (inactive)
same,GFP response vs DMSO,[2],110% (inactive)
same,percent response of DMSO control,[3],112% (inactive)
same,GFP response vs DMSO,[4],78.1% (inactive)
same,"GFP response, % of DMSO",[5],101% (inactive)
same,GFP response vs DMSO,[6],98.2% (inactive)
same,GFP response vs DMSO,[6]; [21],98.9%
same,GFP response vs DMSO,[6]; [22],98.7%
same,GFP response relative to DMSO,[7],94.1% (inactive)
same,GFP response relative to DMSO,[7]; [23],94.4%
same,GFP response relative to DMSO,[7]; [24],94%
same,GFP response vs DMSO,[8],98.3% (inactive)
same,"GFP response, % of DMSO",[9],105% (inactive)
same,"GFP response, % of DMSO",[9]; [21],105%
same,"GFP response, % of DMSO",[9]; [22],106%
same,double positive events,[10],70.2%
same,vesicle binding response,[10],222% (inactive)
same,inhibition,[11],31.7% (inactive)
same,superoxide response (% of plate),[12],103% (inactive)
same,aptamer binding inhibition,[13],4% (inactive)
same,response,[20],4.9% (inactive)
same,inhibition,[14],-0.36% (inactive)
same,response,[15],6.31% (inactive)
same,binding (% of control),[16],104% (inactive)
same,efflux inhibition (fraction of control),[17],-0.56 (inactive)
same,inhibition,[18],12% (inactive)
same,differentiation response,[19],4.91% (inactive)
C[C@]12CCC(=O)C=C1CC[C@@H]1[C@@H]2[C@@H](O)C[C@@]2(C)[C@H]1CC[C@]2(O)C(=O)COC(=O)CCC(=O)O,percent of DMSO control GFP,[1],104% (inactive)
same,GFP response vs DMSO,[2],108% (inactive)
same,percent response of DMSO control,[3],110% (inactive)
same,GFP response vs DMSO,[4],119% (inactive)
same,"GFP response, % of DMSO",[5],108% (inactive)
same,GFP response vs DMSO,[6],98% (inactive) and 96.4% (inactive)
same,GFP response vs DMSO,[6]; [21],96.4% and 98.1%
same,GFP response vs DMSO,[6]; [22],101% and 94.9%
same,GFP response relative to DMSO,[7],97.4% (inactive) and 99.2% (inactive)
same,GFP response relative to DMSO,[7]; [23],103% and 97.6%
same,GFP response relative to DMSO,[7]; [24],91.1% and 100%
same,GFP response vs DMSO,[8],100% (inactive)
same,"GFP response, % of DMSO",[9],96.5% (inactive) and 98.3% (inactive)
same,"GFP response, % of DMSO",[9]; [21],94.8% and 99.1%
same,"GFP response, % of DMSO",[9]; [22],92.3% and 97.3%
same,double positive events,[10],43.7%
same,vesicle binding response,[10],165% (inactive)
same,inhibition,[11],-9.57% (inactive)
same,superoxide response (% of plate),[12],98.2% (inactive)
same,aptamer binding inhibition,[13],0% (inactive)
same,inhibition,[14],-8.58% (inactive)
same,response,[15],10.6% (inactive)
same,binding (% of control),[16],99.5% (inactive)
same,efflux inhibition (fraction of control),[17],-0.16 (inactive)
same,inhibition,[18],10% (inactive)
same,differentiation response,[19],-26% (inactive)
